About 6,100 (1.1%) of roughly 580,000 compounds were called active. Another 15% or so got no clear call; they are omitted. Calls come from the whole dose curve; as a rule, active = well fitted inhibition curve with a large enough effect; inconclusive = small, poorly fitted or top-dose-only effect, or another doubt; inactive = no such curve, though single readings can be large or run the other way. Shown is part of a subset that was picked to be rich in actives. Entries that show only a call come without a potency.
Potency is the fitted concentration of half-maximal effect.

The assay deals with Polyunsaturated fatty acid lipoxygenase ALOX12 (Homo sapiens) (UniProt P18054). Nature of the assay: Primary qHTS assay for inhibitors of human arachidonate 12S-lipoxygenase (ALOX12): Round 2. The conditions noted are these: purified 12hLO, xylenol orange hydroperoxide absorbance; series mostly up to 108 µM. Put shortly: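 Purified human 12hLO (150 nM final) in 25 mM Hepes, 0.01% Triton X-100, pH 7.0 was preincubated 15 min at room temperature with compound. Then 40 uM arachidonic acid was added, 30 min. Hydroperoxide was read by Fe-XO absorbance ratio 573/405 nm.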
Chain of Polyunsaturated fatty acid lipoxygenase ALOX12 (Homo sapiens) (P18054 whole entry, looked up): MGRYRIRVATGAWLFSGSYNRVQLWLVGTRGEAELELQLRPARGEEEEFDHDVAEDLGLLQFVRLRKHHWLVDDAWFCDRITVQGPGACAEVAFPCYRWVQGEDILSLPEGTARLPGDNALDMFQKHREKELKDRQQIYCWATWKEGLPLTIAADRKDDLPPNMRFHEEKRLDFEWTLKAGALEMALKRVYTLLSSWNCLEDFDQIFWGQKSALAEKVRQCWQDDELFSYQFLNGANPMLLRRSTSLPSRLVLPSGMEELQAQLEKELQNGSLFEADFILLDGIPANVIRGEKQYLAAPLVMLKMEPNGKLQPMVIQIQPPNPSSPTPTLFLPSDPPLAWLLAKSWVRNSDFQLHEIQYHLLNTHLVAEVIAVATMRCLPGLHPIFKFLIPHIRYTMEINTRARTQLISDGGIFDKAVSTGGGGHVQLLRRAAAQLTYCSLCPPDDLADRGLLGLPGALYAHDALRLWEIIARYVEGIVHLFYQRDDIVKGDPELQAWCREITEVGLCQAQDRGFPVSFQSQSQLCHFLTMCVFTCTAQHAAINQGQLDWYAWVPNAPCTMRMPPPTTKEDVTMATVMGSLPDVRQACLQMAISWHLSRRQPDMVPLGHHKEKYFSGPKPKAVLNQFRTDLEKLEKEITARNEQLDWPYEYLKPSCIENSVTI
A general note: qHTS replaces the single test concentration by a dilution series.
Turning to `Cc1cccc(N2CCN(C(=O)c3ccccc3NC(=O)C3CCCCC3C(=O)O)CC2)c1` (stereo unspecified), the Potency entry is “inactive”.

As for `CC1(C)CC(=O)C2=C(C1)OC(N)=C(C#N)C2c1cccnc1` (stereo unspecified), the Potency result was “inactive”.

As for `CCCc1c(C)nc(Nc2nc(C)c3ccc(C)cc3n2)[nH]c1=O`, the Potency result is “inactive”.

Consider `CCCCNC(=O)C(C#N)c1nc2ccccc2nc1N1CCN(C(=O)OCC)CC1` (stereo unspecified), for which the Potency result is “inactive”.

Take `Cc1ccc(OCCC(=O)Nc2cc3c(cc2Cl)OCCO3)c(C)c1`: the Potency result was “inactive”.

Take `CCCC1CCC(c2ccc(-c3ccc(CC)cn3)cc2F)CC1` (stereo unspecified): the Potency entry was “inactive”.

`Cc1ccc([C@H]2N[C@]3(CCCN(Cc4ccccc4)C3=O)[C@H]3C(=O)N(Cc4ccccc4)C(=O)[C@@H]23)cc1`: the Potency entry was “inactive”.

Take `Cc1ccc(-n2c(C3CCN(C(=O)c4ccoc4)CC3)n[nH]c2=O)cc1`: the Potency entry is “inactive”.

Take `COC(=O)c1ccccc1NS(=O)(=O)c1ccc2c(c1)CCCN2C(C)=O`: the Potency entry was “inactive”.

In the case of `Cc1[nH]nc2c1C(c1ccccc1Br)C1=C(COC1=O)N2` (stereo unspecified), the Potency entry is “inactive”.

With `O=C(c1n[nH]c2c1CCCC2)N1CCC2(CC1)NC(=O)N(c1ccc(F)cc1)N2`, the Potency was 1.41 µM (active).

In the case of `CNC(=O)C(C)(C)N1CCC[C@H]1C(=O)N(C)Cc1ccccc1`, the Potency entry is “inactive”.

In the case of `CCC(Oc1ccc(Br)cc1)C(=O)O` (stereo unspecified), the Potency entry was “inactive”.

In the case of `Cc1ccccc1N/C(SCc1ccc(Cl)cc1)=C(/C#N)C(N)=O`, the Potency is 20 µM (active).

On to `CCCCCn1c(=O)[nH]c2cc(C(=O)NCCN(C)CCCC)ccc2c1=O`, for which the Potency entry was “inactive”.

`CC(C)OCC(O)Cn1c(NCc2ccccc2)nc2c1c(=O)[nH]c(=O)n2C` (stereo unspecified): the Potency result was “inactive”.

`Cc1nn2c(c1-c1ccccc1-c1ccccc1)N(C(=O)CN1CCOCC1)CCC2`: the Potency result was “inactive”.

On to `Cc1ccc(-c2csc(C(C#N)=C(O)CN3CCN(C(=O)c4ccco4)CC3)n2)cc1`, for which the Potency was 44.7 µM (active).

`CC(C)CCN1CC2(CCCN(C(=O)c3ccn(C)c(=O)c3)C2)CCC1=O` (stereo unspecified): the Potency entry was “inactive”.

Consider `CC(NC(=O)Cn1nc(C(N)=O)c2ccccc2c1=O)c1ccccc1` (stereo unspecified), for which the Potency is 35.5 µM (active).

Turning to `CCOC(=O)c1sc(=S)n2c1[nH]c(=O)c1ccc(C(=O)OC)cc12`, the Potency was 15.8 µM (active).

`O=C(COC(=O)CNC(=O)C1CCCCC1)NCc1ccccc1`: the Potency entry is “inactive”.

Regarding `CCc1cccc(NC(=O)c2cccc(S(=O)(=O)N3CCOCC3)c2)c1`, the Potency entry is “inactive”.

For the molecule `O=C(Nc1ccc2c(c1)OCCO2)C(=O)c1c[nH]c2cc(F)ccc12`, the Potency entry is “inactive”.

With `CC(=O)NC1(C)CN(Cc2ccc(-c3ccc4c(ccn4C)c3)s2)C1`, the Potency result was “inactive”.

Regarding `Cc1nnc(C(=O)Nc2ccc(C(=O)NCc3ccc4c(c3)OCO4)cc2)s1`, the Potency entry was “inactive”.

Regarding `c1ccc([C@@H]2CNC[C@H]2COCC2CC2)nc1`, the Potency entry is “inactive”.

As for `COc1cc(CN2C[C@@H](CO)[C@H](c3nc(C)no3)C2)ccc1F`, the Potency result was “inactive”.

Take `CCCCn1nc(C(=O)Nc2cc(Cl)ccc2C)c2ccccc2c1=O`: the Potency result is “inactive”.

As for `CCc1nnsc1C(=O)N(C)CCOc1ccccc1`, the Potency entry was “inactive”.

With `Cn1c(C(=O)NCCNC(=O)c2cccc(F)c2)cc2ccccc21`, the Potency result was “inactive”.

Consider `Cc1nnc(SCc2cc(=O)[nH]c(N3CCN(Cc4ccccc4)CC3)n2)s1`, for which the Potency entry was “inactive”.

On to `Cc1oc(-c2ccccc2)nc1C(=O)NC(C1CC1)C1CC1`, for which the Potency result was “inactive”.

For the molecule `Cc1ccc(NC(=S)NCCc2ccc(Cl)cc2)c(C)c1`, the Potency is 35.5 µM (active).

With `COc1ccc(NC(=O)C(c2ccncc2)n2c(=O)c(-c3cc4ccccc4[nH]3)nc3ccccc32)cc1` (stereo unspecified), the Potency result is “inactive”.

`O=C(Nc1cnc(-c2cccc(Cl)c2)nc1)c1ccc(F)cc1`: the Potency result is “inactive”.

In the case of `CCOC(=O)NC(CNC(=O)c1ccccc1OC)CC(C)C` (stereo unspecified), the Potency entry was “inactive”.

For `O=C(c1ccco1)N1CCN=C1SCc1cccc(Cl)c1`, the Potency entry was “inactive”.

As for `COc1ccc(-c2nn(-c3ccccc3)cc2/C=C\C(=O)Nc2ccc(C(=O)O)cc2)cc1`, the Potency was 39.8 µM (active).

In the case of `CCCN(C1CCS(=O)(=O)C1)S(=O)(=O)c1ccc(OC)cc1` (stereo unspecified), the Potency entry is “inactive”.

Consider `CCCN(C)C(=O)CCC[C@H]1NC[C@@H]2C[C@H]1CN(Cc1ccccc1)C2`, for which the Potency entry is “inactive”.

For the molecule `N#CC1(NC(=O)COC(=O)Cc2n[nH]c(=O)c3ccccc23)CCCCC1`, the Potency result is “inactive”.

As to `COC(=O)c1ccc(/C=C2\Oc3cc(OS(C)(=O)=O)cc(C)c3C2=O)cc1`, the Potency result is “inactive”.

For `COc1ccc(C)cc1CN(C)C(=O)CCn1ccc2ccccc21`, the Potency entry was “inactive”.

Regarding `CCc1sc(C(=O)NC(C)C)cc1C`, the Potency entry was “inactive”.

For `O=C(CC(NC(=O)c1ccccc1)c1ccccc1)NC12CC3CC(CC(C3)C1)C2` (stereo unspecified), the Potency result was “inactive”.

For `O=C(CSc1nc2ccccc2nc1N1CCCCC1)Nc1cccc(Br)c1`, the Potency entry is “inactive”.

For `CN1c2ccc(C=O)c3c(C=O)ccc(c23)N(C)C1(C)C`, the Potency was 28.2 µM (active).

Regarding `Cc1ccc(C(=O)NC(c2ccc3c(c2)OCCCO3)C(C)C)cn1` (stereo unspecified), the Potency result is “inactive”.

Consider `CCOc1ccc(C(C)NC(=O)Cn2c(=O)c3c(ncn3C)n(C)c2=O)cc1` (stereo unspecified), for which the Potency result was “inactive”.

As to `O=C(Cc1ccccc1F)NC(c1ccc2c(c1)CCC2)c1cccs1` (stereo unspecified), the Potency result is “inactive”.

For the molecule `O=C1NC(=O)C(=Cc2cccc(C(F)(F)F)c2)S1`, the Potency result is “inactive”.

On to `COc1cccc(C2CC(=O)Nc3nc(N)sc32)c1OCc1ccccc1` (stereo unspecified), for which the Potency is 7.94 µM (active).

With `Cc1cccc(-n2c(C)cc(/C=N/NC(N)=S)c2C)c1`, the Potency was 44.7 µM (active).

In the case of `CC1(C)[C@H](O[C@H]2O[C@H](C(=O)O)[C@@H](O)[C@H](O)[C@H]2O[C@@H]2O[C@H](C(=O)O)[C@@H](O)[C@H](O)[C@H]2O)CC[C@@]2(C)[C@H]1CC[C@]1(C)[C@H]2C(=O)C=C2[C@H]3C[C@@](C)(C(=O)O)CC[C@]3(C)CC[C@]21C`, the Potency was 8.63 µM (active).

`Cc1nn(-c2ccc(C(C)C)cc2)c(C)c1[C@@H]1C=C[C@@H](NC(=S)NCC(C)C)C1`: the Potency was 56.2 µM (active).

`O=C(CCC1CCCCC1)NC(N1CCCCC1)(C(F)(F)F)C(F)(F)F`: the Potency result is “inactive”.

Turning to `COCCn1c(SCc2cccc(Br)c2)nnc1-c1ccccc1`, the Potency entry was “inactive”.

On to `COc1ccc(-c2ccnc(N[C@H]3CO[C@H]4[C@@H]3OC[C@H]4OC(=O)Nc3cccc4ccccc34)n2)cc1`, for which the Potency result was “inactive”.

With `O=C(NC1CCCCCC1)C1CCN(C(=O)c2ccc(Cl)cc2)CC1`, the Potency entry is “inactive”.

With `COc1ccc(NC(=O)c2nn(C)c(=O)c3ccccc23)cc1OC(F)F`, the Potency entry is “inactive”.

In the case of `CC1=C[C@@H](CNC2CCN(C)CC2)[C@H](C(C)C)C[C@H]1Cc1nc2ccccc2[nH]1`, the Potency result was “inactive”.

With `COc1ccc(CN2CCC3(Cc4ccccc4CNC3=O)C2)cc1OC` (stereo unspecified), the activity change, negative = inhibition is 8.59% [at 6.33 µM] (inactive).

Take `CCCN1C2=C(C(=O)CCC2)C(c2ccc(O)c(Br)c2)C2=C1CCCC2=O`: the Potency result was “inactive”.

As for `Cc1csc(NC(=O)CCc2ncc(-c3ccc(Cl)cc3Cl)o2)n1`, the Potency result was “inactive”.

Consider `CC1CCCCN1C(C)CNC(=S)Nc1ccc(F)cc1F` (stereo unspecified), for which the Potency result was “inactive”.

`Cc1cccc(Cn2c(=O)n(CCC(=O)NCCc3ccc(Cl)cc3)c(=O)c3sccc32)c1`: the Potency entry is “inactive”.

In the case of `C#C[C@]1(O)CC[C@H]2[C@@H]3CCC4=CC(=O)CC[C@@H]4[C@H]3CC[C@@]21CC`, the Potency entry was “inactive”.

In the case of `COc1cccc(CN2C[C@@H](F)[C@@H](OCc3nc4ccccc4n3C)C2)n1`, the Potency entry was “inactive”.

`COCCNC(=S)Nc1cc(S(=O)(=O)N2CCOCC2)ccc1N1CCCCC1`: the Potency was 31.6 µM (active).

For the molecule `COc1ccc2nc(SC3CC(=O)N(c4ccc(F)cc4)C3=O)nc(C)c2c1` (stereo unspecified), the Potency entry is “inactive”.

Take `CCOC(=O)c1c(S(=O)(=O)N2CCCC2)nn(C)c1C`: the Potency was 14.1 µM (active).

As to `CN(C(=O)CN1CCN(c2cc(-c3ccc(OCc4ccccc4)cc3)ncn2)CC1)c1ccccc1`, the Potency was 10 µM (active).

As to `CCOC(=O)c1c(NC(C)=O)sc2c(OCC(=O)Nc3ccccc3C)c(C)ccc12`, the Potency entry is “inactive”.

For the molecule `CC(Oc1ccc(-c2ccccc2)cc1)C(N)=O` (stereo unspecified), the Potency result was “inactive”.

Turning to `CN(CC(=O)Nc1cc(Cl)ccc1F)Cc1ccccc1N1CCCCC1`, the Potency entry was “inactive”.

With `C/C(=N\NC(=O)CNC(=O)C(c1ccccc1)c1ccccc1)c1ccc(C)cc1`, the Potency entry is “inactive”.

Turning to `S=c1[nH]nc(-c2ccc(Cl)cc2)n1CC1CCCO1` (stereo unspecified), the Potency is 44.7 µM (active).

As for `CCS(=O)(=O)NCC1(COc2ccc(C(F)(F)F)cn2)C[C@@H](O)[C@@H](O)C1` (stereo partly specified), the Potency is 12.6 µM (active).

Consider `Cc1cc2ccccc2n1CC(=O)NCc1ccc(C(N)=O)cc1`, for which the Potency result is “inactive”.

For the molecule `O=C1CSc2ccc(C(=O)Nc3cccc(COC(=O)c4ccc5c(c4)NC(=O)CS5)c3)cc2N1`, the Potency entry is “inactive”.

As to `Cc1noc(C)c1CS(=O)(=O)c1cc(Cl)ccc1Cl`, the Potency entry is “inactive”.

For `COc1cccc(-c2cc(C(=O)NCCC(C)C)c3ccccc3n2)c1`, the Potency entry was “inactive”.

On to `CCN1CCN(C(=O)c2cc3cc(Cl)cc(Cl)c3oc2=O)CC1`, for which the Potency entry is “inactive”.

As for `Cc1ccc(-c2nc(SCc3ccc(Br)cc3)n3[nH]c(=O)cc3n2)cc1`, the Potency is 31.6 µM (active).

For the molecule `CCOc1cc2[nH]c(=O)n(Cc3ccc(C(=O)NCCN(CC)CC)cc3)c(=O)c2cc1OCC`, the Potency entry was “inactive”.

Values taken from PubChem BioAssay AID1671190 (National Center for Advancing Translational Sciences (NCATS), 2021).
